Source: PubChem (several laboratories)
PostGolgi ctrl – yeast control strain growth, post-Golgi counter-screen. efflux-deficient yeast background strain, growth absorbance A615, 16 h. inhibition, % at 10 µM. 5% of 98,000 active. AID 738
EphB4 antag – EphB4-ephrin-B2 interaction antagonism; AID 720; 0.15% of 97,000 active; EphB4 LBD / TNYL-RAW-Alexa532 peptide, fluorescence polarization; inhibition, % at 7 µM;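 active = inhibition above the screen-wide mean inhibition plus 3 SD, cut at about 15% in these data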;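 also: 0% = DMSO wells and 100% = excess unlabeled TNYL-RAW peptide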
PostGolgi yeast – growth inhibition of a yeast mutant, post-Golgi transport screen; post-Golgi transport phenotypic cell assay; inhibition, % at 10 µM; 0.9% of 98,000 active; AID 739;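 also: yeast cells grown in 1536-well plates; yeast grown about 18 h at 30C before absorbance read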
Calb biofilm kill – kills Candida albicans biofilms. C. albicans biofilm + clotrimazole, Alamar Blue. 0.14% of 85,000 active. inhibition, % at 6 µM;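 active = inhibition above 20%; inactive = inhibition below 20%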;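 also: preformed 24 hr biofilms exposed to compound for 48 hr; 0% = biofilm without compound and 100% = blank killed by clotrimazole plus chlorhexidine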
* marks the source's active call; other numbers are inactive results; x = no result given; [ ] = another dose, or the depositor's remark. This is a sample that favours compounds with a hit; in the whole collection about 5.2% have one here. Rule as the data show it, unless noted: active = inhibition above about 30%; inactive = the rest.

SMILES	PostGolgi ctrl	EphB4 antag	PostGolgi yeast	Calb biofilm kill
NNc1nc(-c2ccccc2)cc(-c2ccccc2O)n1	12	4	-2	x
O=C(Nc1cccc(-c2nnc(-c3ccccc3)o2)c1)c1ccc(Br)o1	38*	0	-6	4
Cc1ccc(NC(=O)Cc2nc(CSc3nnc(-c4ccc5c(c4)OCO5)o3)cs2)cc1	21	-8	15	4
CC1CCCC(C)N1C(=O)Cn1cc(/C=C2/C(=O)Nc3ccccc32)c2ccccc21 (stereo not drawn)	82*	2	0	-1
Cc1ccc2cc(C#N)c(N3CCCC3)nc2c1C	47*	3	-1	6
CCOc1ccc(-n2c(N)c(C(=O)NCc3cccnc3)sc2=S)cc1	32*	-2	-7	4
Cc1ccc(-n2ncc3c(NCc4ccccn4)ncnc32)c(C)c1	13	5	3	4
Cn1nc(-c2ccccc2F)c2cc(C(=O)Nc3ccc4c(c3)OCCO4)sc21	52*	6	20	1
CCOc1cc(N(CC)CC)ccc1/C=C(/C#N)c1nc2ccccc2[nH]1	50*	-6	12	x
O=C(C1CC1)N1CCc2cc(S(=O)(=O)NCCC3=CCCCC3)ccc21	36*	-6	-3	7
COc1ccc(-c2nc(-c3cccs3)c(-c3cccs3)[nH]2)cc1O	31*	-9	-1	6
CCn1cc([N+](=O)[O-])c(C(=O)Nc2ccc3c(c2)OCCO3)n1	33*	3	-10	x
Cc1ccc(C(=O)N/N=C/c2cc(C)n(-c3ccc(Br)cc3)c2C)cc1[N+](=O)[O-]	13	8	5	x
COc1cccc(-n2nc(C(=O)N3CC(C)CC(C)C3)c3ccccc3c2=O)c1 (stereo not drawn)	13	-4	-3	7
CCOC(=O)c1ccccc1NS(=O)(=O)c1ccccc1F	9	-1	5	10
CC(C)CCn1c(N2CCN(c3cccc(Cl)c3)CC2)nc2c1c(=O)[nH]c(=O)n2C	35*	x	3	x
CC1(C)CC(NC(=O)CCC2CCCC2)CC(C)(C)N1	40*	11	-8	-2
CCCN(CCC)CCNS(=O)(=O)c1ccc2c(c1)CCN2C(=O)C1CCC1	1	-8	18	6
Cc1ccc(S(=O)(=O)C2(C(=O)Nc3cccc(F)c3)CC2)cc1	3	x	-3	10
CNCC(O)Cn1c(C(F)(F)F)nc2ccccc21 (stereo not drawn)	x	7	x	3
Nc1c(C(=O)c2ccc(Br)s2)oc2ccccc12	37*	5	2	4
O=C(Nc1ccc(Cl)c(Cl)c1)N(CCCN1CCOCC1)Cc1cccs1	31*	1	15	10
COc1ccccc1NS(=O)(=O)c1cc([N+](=O)[O-])ccc1N/N=C/c1c(C)[nH]c2ccccc12	24	2	-7	x
CSc1ncc(Cl)c(C(=O)Nc2nnc(SC)s2)n1	29	-3	-8	-2
Nc1nnnn1CC(=O)OCc1cccc(Br)c1	5	x	-4	4
SMILES	PostGolgi ctrl	EphB4 antag	PostGolgi yeast	Calb biofilm kill
O=[N+]([O-])c1cc(C(F)(F)F)ccc1NCCc1c[nH]c2ccc(O)cc12	55*	1	29	x
CCOC(=O)CN1CC23C=CC(O2)C(C(=O)Nc2ccc(F)c(C)c2)C3C1=O (stereo not drawn)	36*	-2	7	10
CS(=O)c1nc(-c2ccc(Br)cc2)cc(-c2ccccc2)c1C#N (stereo not drawn)	77*	x	-1	2
Cc1nn(Cc2c(F)c(F)c(F)c(F)c2F)c(C)c1NC(=O)c1c(-c2ccccc2)nn(-c2ccccc2)c1C	-2	-8	-2	x
CN(C)S(=O)(=O)N1CCN(CC(O)COc2ccc3cc(Br)ccc3c2)CC1 (stereo not drawn)	41*	7	7	4
CC(=O)NCCC(=O)Nc1ccc(F)cc1C	31*	-1	-2	10
Cn1c(=O)c2c(nc(CN3CCc4ccccc4C3)n2Cc2cccc(Cl)c2)n(C)c1=O	33*	x	5	-2
Cc1ccc(SCc2[nH]nc3c2C2(C(=O)Nc4ccc([N+](=O)[O-])cc42)C(C#N)=C(N)O3)cc1 (stereo not drawn)	36*	-1	-4	x
Cc1nnc(NC(=O)CSc2nnc(Cc3cccn3C)n2-c2cccc(C(F)(F)F)c2)s1	2	x	-6	24*
O=C(COc1ccc(F)cc1Br)NCc1ccccn1	2	-2	6	8
COc1cccc(-c2nc(CS(=O)CC(=O)NCc3ccccc3)c(C)o2)c1 (stereo not drawn)	5	3	8	-3
COc1ccc(-c2cc(N)n(S(=O)(=O)c3c(F)c(F)c(F)c(F)c3F)n2)cc1OC	68*	6	104*	7
O=C(O)/C=C/c1ccc2ccccc2n1	x	8	x	1
Cn1c(=O)c(NCCc2ccccc2)c2c3c(cccc31)C(=O)c1ccccc1-2	48*	119*[fluorescence artefact?]	0	4
C=C(C)Cn1c(CCCNC(=O)C(C)(C)C)nc2ccccc21	4	6	2	x
Cc1cc(C)c(NC(=O)CSc2nnc(SCC(=O)Nc3c(C)cc(C)cc3C)n2N)c(C)c1	-2	5	11	5
CC(=O)c1cccc(-n2nnnc2SCC(=O)Nc2cccc(NC(=O)c3ccco3)c2)c1	2	-2	0	4
CCCCSCCCNC(=O)Nc1cccc(OC)c1	5	-3	36*	8
Cn1c(Cc2ccccc2)nnc1SCC(=O)c1ccc(Br)s1	20	-3	13	6
O=C1CN(C(=O)COC(=O)CCSc2ccccc2Cl)c2ccccc2N1	-3	0	8	x
CCC(C)NC(=O)c1ccccc1NC(=O)COc1ccc(OC)cc1 (stereo not drawn)	2	-9	6	-1
Cc1cccc(C)c1OCC(O)Cn1c2ccccc2c2ccccc21 (stereo not drawn)	50*	7	-6	x
COc1ccc(CN2C(=O)CS(=O)CC2=O)cc1OC	1	-3	19	x
CCOc1cc(/C=N/N=C(\N)c2nonc2N)cc(Br)c1OCc1cccc2ccccc12	-2	4	17	6
CCOC(=O)c1c(N)sc2c(O)c(Br)ccc12	49*	14	12	4
SMILES	PostGolgi ctrl	EphB4 antag	PostGolgi yeast	Calb biofilm kill
COc1cc(/C=C(/C#N)C(=O)NCCc2c[nH]c3ccccc23)ccc1OCc1ccccc1F	3	-4	-1	x
CCOc1cc2c(cc1C(C)(C)C)NC(=O)CS2	35*	-3	2	6
COc1ccc(CCNC(=O)c2ccc(NS(=O)(=O)c3c(C)noc3C)cc2)cc1OC	-1	8	4	x
Cc1oc(-c2cccc(Cl)c2)nc1CN1CCCC(C(=O)NC(C)c2ccc3c(c2)OCCO3)C1 (stereo not drawn)	17	-7	-3	19
COc1ccc(-c2[nH]ncc2/C=C(/C#N)C(=O)NC2CCCCCC2)cc1	50*	5	10	x
CCN1C(=O)CC(N2CCC(C(=O)OC)CC2)C1=O (stereo not drawn)	32*	-8	4	6
Cc1ccc(CN2C(=O)CCSc3ccc(Cl)cc32)cc1	46*	0	4	x
